# Only some compounds are listed: those with a hit (about 3.3% of all), similar ones and a draw of the others.
# BoNT-A LC inh2: BoNT/A light chain protease inhibitors, primary screen, biochemical, flow cytometry, MLPCN library. Botulinum neurotoxin type A light chain protease (Clostridium botulinum A str. ATCC 3502). inhibition, % at 10 µM. hit rate 0.17% among 360,000. multiplex microsphere protease substrate cleavage; further: plate controls were buffer without enzyme for full effect and enzyme alone for no effect
# Bead autofluor: compound fluorescence in toxin protease inhibitor counterscreen. compound autofluorescence counterscreen, microsphere flow cytometry; stronger effect = higher value. fluorescence intensity (concentration not given with the values). hit rate 3.1% among 360,000; in the data active means fluorescence intensity above about 16000; inconclusive means no clear call, values can overlap the other calls
# SSB-PriA inh: inhibitors of Klebsiella pneumoniae PriA binding to SSB C-terminal tail, primary screen, biochemical, AlphaScreen | PriA–SSB C-terminal tail interaction (Klebsiella pneumoniae) | AlphaScreen SSBct-PriA binding, biotinylated peptide | inhibition, % at 33 µM | hit rate 0.6% among 430,000; in the data active means inhibition mostly above about 37%, no sharp cut-off; inactive means mostly below about 20%;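 further: plate controls were negative control peptide for no effect and reference peptide for full effect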
# BoNT-F LC inh: BoNT/F light chain protease inhibitors, primary screen, biochemical, flow cytometry, MLPCN library; Multiplex microsphere protease cleavage assay; inhibition, % at 10 µM; hit rate 0.22% among 360,000; AID 588497, 2011; in the data active means inhibition above about 35%, passing the limit was not always enough; inconclusive means no clear call, values can overlap the other calls; further: plate controls were buffer without enzyme for full effect and enzyme alone for no effect
# Anthrax LF prot: Bacillus anthracis LF protease inhibitors, primary screen, biochemical, multiplex microsphere, MLPCN library; Lethal factor (Bacillus anthracis), P15917; multiplex microsphere protease cleavage assay; inhibition, % at 10 µM; hit rate 0.12% among 360,000; AID 588501, 2011; further: plate controls were buffer without enzyme for full effect and enzyme alone for no effect
# MazF activator: activators of E. coli MazEF toxin-antitoxin RNase, primary screen, biochemical, fluorescence, uHTS; FAM/BHQ RNA-DNA oligo cleavage fluorescence, 5 h; activation, % at 20 µM; hit rate 0.32% among 350,000; in the data active means activation above about 50%
# Target sequence (P0AE70 whole entry, looked up): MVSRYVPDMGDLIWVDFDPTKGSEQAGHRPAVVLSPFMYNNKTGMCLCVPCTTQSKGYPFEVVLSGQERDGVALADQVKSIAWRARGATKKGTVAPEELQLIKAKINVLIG
# Starred values were filed as active, the others as inactive; ? = inconclusive; · = no result shown; ! = a repeat was not active. Unless noted, no stated cut-off is given here; in the data, active means inhibition above about 30%; inconclusive means no clear call, values can overlap the other calls; inactive means below that.
SMILES,BoNT-A LC inh2,Bead autofluor,SSB-PriA inh,BoNT-F LC inh,Anthrax LF prot,MazF activator
COc1ccc(NC(=O)CN(C2CCCCC2)S(C)(=O)=O)cc1Cl,-2.7,21935*,0.0,-5.2,-2.1,3.7
Cc1ccc(NC(=O)CCC(=O)NNC(=O)c2ccccc2[N+](=O)[O-])c(C)c1,-1.0,3457,-1.9,-10.7,-2.1,6.5
CC(=O)Nc1ccc(OC(=O)N2c3ccccc3Sc3ccccc32)cc1,·,·,2.0,·,·,·
CC(C)c1ccc(OCC(=O)Nc2nnc(-c3ccc(Br)o3)o2)cc1,·,·,-8.0,·,·,·
CC(C)C(=O)N1CCc2ccc(NS(=O)(=O)c3cccs3)cc2C1,·,·,-2.0,·,·,·
O=C(Nc1ccc(Cl)c(Cl)c1)c1csc(-c2ccccc2)n1,-0.1,16273*,-13.7,-2.6,-3.0,0.8
Fc1ccccc1-c1nnc2c3ccccc3nc(N3CCOCC3)n12,1.1,19272*,-18.4,1.4,-5.9,9.8
O=C1NC(=O)C(=Cc2ccc(Br)s2)C(=O)N1,·,·,-2.0,·,·,·
COc1ccc(NC(=O)C2CC(=O)NC(Nc3cccc(C)c3)=N2)cc1 (configuration not stated),-0.7,4406,-5.2,-21.2,0.4,5.6
O=C(Cn1cnc2ccccc21)N1CCCCC1,·,·,-1.0,·,·,·
Clc1ccccc1-c1nn2c(-c3ccncc3)nnc2s1,0.1,7473,9.2,9.1,0.0,0.2
O=S(=O)(Nc1ccc(Nc2ccc(-n3cccn3)nn2)cc1)c1cccc(Br)c1,·,·,28.0,·,·,·
COc1ccccc1CCNC(=O)c1ccc(C)o1,?,21801*,-7.9,-1.7,-0.7,-5.1
O=C(CCC(=O)OCC(=O)c1cccc([N+](=O)[O-])c1)Nc1ccccc1Cl,-3.8,25045*,8.7,-7.0,-1.7,4.7
CC(=O)c1cccc(NC(=S)NC(=O)CC(C)(C)C)c1,-3.7,25347*,-8.9,-7.9,-0.9,-5.4
Cc1ccc(S(=O)(=O)Nc2ccc3nc(N)sc3c2)cc1,?,19122*,26.9,4.9,-2.7,1.3
COc1ccc(NC(=O)C23CC4CC(C2)CC(n2cnc(Br)n2)(C4)C3)cc1Cl,-0.1,16232*,-7.1,-3.4,-0.8,-2.6
Cc1ccc(C(=O)N/C(=C/c2ccc(-c3cc(C(F)(F)F)ccc3Cl)o2)C(=O)NCc2cccnc2)cc1,-0.2,8011,-1.0,-5.2,-4.8,-18.0
O=C(Nc1ccc2c(c1)C(=O)NC2=O)c1cccc(F)c1,·,·,2.0,·,·,·
O=C(c1ccc(CSc2nc(-c3ccc(Cl)cc3)cs2)o1)N1CCOCC1,·,·,-10.0,·,·,·
CC(=O)N1N=C2c3ccccc3CCC2C1c1ccc(F)cc1 (configuration not stated),-0.3,5476,-4.5,-4.3,-0.4,4.7
O=C(NCCCNCc1ccccc1)c1ccccn1,-0.4,24330*!,-3.5,-9.0,1.5,0.1
COc1ccc(-c2nn3c(-c4cccc(C)c4)nnc3s2)cc1OC,-2.6,16794*,-22.9,-5.0,-4.6,32.8
Cc1ccc(S(=O)(=O)N2CCCC(C(=O)NCCC3=CCCCC3)C2)cc1 (configuration not stated),-1.3,21132*,1.1,-1.6,-1.1,-3.6
COc1ccc(NC(=O)Cc2ccc(Cl)cc2)cc1NC(=O)c1ccco1,?,21196*,-5.0,1.9,-8.7,-3.3
CCCCn1c(O)c(C(C)=NCCc2c[nH]c3ccccc23)c(=O)[nH]c1=O,-3.1,5010,-4.7,?,0.7,7.2
O=C(Nc1ccc(SCc2cccnc2)nn1)c1ccccc1,·,·,6.0,·,·,·
O=C(ON=C1CCCCC1c1ccc([N+](=O)[O-])cc1[N+](=O)[O-])c1c(F)cccc1F (configuration not stated),·,·,15.2,·,·,·
